NPC1 prom act: activates the NPC1 promoter; Huh7 NPC1 promoter luciferase reporter, 24 h; AID 485313; Potency, µM (top dose mostly 9.22 µM), for the others: at the top dose activation, usual class: activators; actives 2.4% (n = 320,000); also: % of control where 0% means no effect; nearly all actives have a fitted effect of over 60% in size
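Cells: Huh7 expressing luciferase under the NPC1 promoter, 1500/well. Seeded 2 h, compound added, incubated 24 h at 37 °C. Luciferase reagent, 10 min ambient, then luminescence.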
FLuc counter: firefly luciferase modulation, counter-screen for miR-21 project | purified FLuc, Km substrates, luminescence inhibition | Potency, µM (doses to about 57.5 µM), without a hit: at the highest dose activity change, negative = inhibition, hits mostly inhibitors | actives 6.9% (n = 360,000) | P08659;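 also: plate controls were vehicle for no effect and reference inhibitor for full effect; nearly all actives have a fitted effect of over 55% in size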
Target sequence (P08659 whole entry, looked up): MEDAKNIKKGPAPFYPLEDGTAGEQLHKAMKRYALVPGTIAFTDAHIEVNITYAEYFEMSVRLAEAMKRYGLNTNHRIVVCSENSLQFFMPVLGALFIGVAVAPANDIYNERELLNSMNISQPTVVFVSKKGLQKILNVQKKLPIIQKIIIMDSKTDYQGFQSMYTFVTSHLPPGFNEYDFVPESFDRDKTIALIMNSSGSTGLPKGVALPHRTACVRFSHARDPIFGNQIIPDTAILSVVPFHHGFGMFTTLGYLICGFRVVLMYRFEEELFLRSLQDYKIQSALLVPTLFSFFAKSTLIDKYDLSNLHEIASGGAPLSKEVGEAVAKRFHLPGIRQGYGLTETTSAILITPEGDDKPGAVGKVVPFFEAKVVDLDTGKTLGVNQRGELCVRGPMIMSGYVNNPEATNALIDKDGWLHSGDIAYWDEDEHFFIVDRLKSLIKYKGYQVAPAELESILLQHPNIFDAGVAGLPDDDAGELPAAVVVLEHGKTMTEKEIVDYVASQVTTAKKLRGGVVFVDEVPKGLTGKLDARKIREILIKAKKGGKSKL
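Biochemical qHTS of compounds, final roughly 60 µM downward over six points, against 10 nM purified firefly luciferase using Km concentrations of substrates (10 uM D-luciferin, 10 uM ATP) in Tris acetate pH 7.5 buffer; luminescence output.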
ELG1 genotox: genotoxicity induction in ELG1-luciferase HEK293T cells; HEK293T ELG1-luciferase reporter, luminescence, 16 h; Potency, µM (doses to about 46 µM), for the others: at the top dose activity change, positive = activation, actives largely listed as activators; actives 1.3% (n = 330,000); AID 504466; also: % of control where 0% means no effect; nearly all actives have a fitted effect of over 60% in size
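After overnight (16 hr) compound treatment at 37 °C, ELG1-luciferase HEK293T cells were lysed with ONE-Glo; luminescence quantified 30 min later at room temperature.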
Luc counter: Kinase-Glo luciferase inhibition (counter-screen); AID 1379; actives 0.28% (n = 200,000); Kinase-Glo luciferase, ATP luminescence, 8 min; Potency, µM (top dose mostly 38.3 µM), without a hit: top-dose activity change, negative = inhibition, hits mostly inhibitors; also: % is scaled to controls: 0 for no effect and ±100 for the full control effect; nearly all actives have a fitted effect of over 60% in size
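Recombinant Kinase-Glo luciferase, 10 uM ATP (linear range), luciferin; imidazole pH 7.2 / KCl / MgCl2 / Tween / BSA buffer; 8 min RT; luminescence.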
SMN2 splice up: increases expression of the SMN2 splice variant | Potency, µM (highest dose often 46.1 µM), for the others: top-dose activity change, positive = activation, hits mostly activators | actives 2.8% (n = 210,000) | HEK293 SMN2-luciferase splicing reporter, luminescence, 30-36 h | AID 1458; also: % of control where 0% means no effect; nearly all actives have a fitted effect of over 55% in size
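HEK293 cells carry an SMN2 […]–luciferase reporter in which exon 7 inclusion puts luciferase in frame. Cells were plated 10-12 h before compound addition, then incubated 30-36 h at 37C. ONE-Glo luminescence was read; sodium butyrate at 4.5 mM final served as control.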
Rab9 promoter act: activates the Rab9 promoter. Huh7 Rab9 promoter-luciferase reporter, luminescence, 24 h. Potency, µM (series often up to 9.22 µM), for inactives: top-dose activation, negative = inhibition, most hits filed as activators. AID 485297. actives 2.8% (n = 320,000); also: % of control where 0% means no effect; nearly all actives have a fitted effect of over 60% in size
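Measured in stably transfected Huh7 cells bearing a Rab9 promoter–luciferase construct: 24 h compound treatment at 37 °C, followed by luminescence detection.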
* hit, by the source's call; ? = inconclusive; . = not tested or not shown; [ ] = remark or other dose. In the library only some 7.4% were active in any assay of this set; here they are far more common. Calls follow the shape of the dose curve; as a rule, active = well fitted curve in the direction sought with a large enough effect; inconclusive = small, poorly fitted or top-dose-only effect, or another doubt; inactive = no such curve, though single readings can be large; an effect the other way counts as inactive or inconclusive. Potency is read from the fitted curve at half-maximal effect.

SMILES	NPC1 prom act	FLuc counter	ELG1 genotox	Luc counter	SMN2 splice up	Rab9 promoter act
CCOc1ccc2oc(=O)cc(CN3CCN(c4ccc(OC)cc4)CC3)c2c1	.	0%	.	.	0%	.
O=C(NCCO)c1ccc(Cc2nc3ccccc3[nH]2)cc1	.	.	.	-1%	.	.
O=C(NCC1CCCO1)c1cn(-c2ccccc2)nc1-c1ccc(F)cc1 (stereo not given)	3%	11µM*	-2%	.	.	7%
Cc1cc(-n2c(C)cc(C(=O)COc3ccc(F)c(F)c3)c2C)no1	28%	17µM*	9%	.	.	?
Cc1ccc(CNc2ccc(-c3nc(-c4ccccn4)no3)cc2[N+](=O)[O-])cc1	.	-17%	.	.	.	.
COc1ccc(-c2cn3cccnc3n2)cc1F	?	8.5µM*	?	-8%	16µM*	?
COc1ccccc1C(=O)/C=C/c1ccc(N2CCCCC2)c([N+](=O)[O-])c1	?	6µM*	?	0%	-84%	?
Nc1nc(Nc2ccc(Cl)cc2Cl)nc(C(F)(F)F)n1	?	?	18µM*	1%	?	?
Clc1c(CSc2nc3ccccc3o2)nc2sccn12	1.6µM*	9.5µM*	5.8µM*	-2%	10µM*	2µM*
O=C(O)c1ccc(-c2ccc(OS(=O)(=O)c3ccccc3F)cc2)cc1	?	12µM*	?	.	.	?
CCCNC(=O)C1CCC(Cn2c(=O)c3sccc3n(CC(=O)N(CC)CC)c2=O)CC1 (stereo not given)	.	-2%	.	.	.	.
Cc1nc2ccn(Cc3ccccc3)c(=O)c2cc1C(=O)Nc1ccc(F)cc1Cl	.	4%	.	.	.	.
COc1ccc2nc(N(Cc3cccnc3)C(=O)COc3ccccc3)sc2c1	.	-11%	.	.	.	.
NC(=O)c1ccccc1NS(=O)(=O)Cc1ccc(Cl)cc1	-1%	0%	-1%	1%	17%	-2%
Brc1ccccc1-n1nnc(-c2cccnc2)n1	?	17µM*	10%	.	.	?
NC(=O)c1c(NC(=O)c2cccs2)sc2c1CCCCCC2	?	4.8µM*	6%	-1%	?	3.2µM*
COc1ccccc1Nc1nnc(SCC(=O)N2CCCC2)s1	28%	?	?	?	18%	27%
COc1ccc(CC(=O)Nc2ccc(-c3noc(-c4cccc(OC)c4)n3)cc2)cc1	-2%	-2%	12%	-1%	9%	-6%
Cc1ccc(/C=C2/SC(=O)NC2=S)o1	-2%	27µM*	0%	-2%	-4%	-1%
O=C(NC(=S)Nc1ccc(Cl)cn1)C12CC3CC(CC(C3)C1)C2	?	11µM*	7%	1%	17%	?
O=C(N/N=C/c1cccnc1)c1ccccc1	16%	?	10%	.	.	11%
COc1cc(OC)cc(-c2cc3cc4c(cc3cn2)OCO4)c1	.	.	4.1µM*	.	.	.
COc1cccc(NS(=O)(=O)c2ccc(OC)c(OC)c2)c1	3%	6%	-1%	-6%	-24%	-1%
Oc1ccc(NCc2ccc(OCc3ccccc3)cc2)cc1	-13%	27µM*	?	.	21%	-5%
Cc1c(O)ccc(-c2[nH]ncc2-c2nc3ccccc3s2)c1O	-2%	3%	-8%	-2%	4%	2%
SMILES	NPC1 prom act	FLuc counter	ELG1 genotox	Luc counter	SMN2 splice up	Rab9 promoter act
CN1CCOc2ccc(S(=O)(=O)N3CCN(S(=O)(=O)c4c(F)cccc4F)CC3)cc21	?	21µM*	.	.	.	?
N#C/C(=C/c1ccc(N2CCCCC2)cc1)c1cccc(F)c1	4µM*	5.4µM*	18µM*	-3%	?	3.2µM*
CCCc1cc(=O)n2c([nH]c3ccccc32)c1C#N	20%	6.7µM*	1%	12%	-3%	?
CC(=O)c1cccc(NC(=O)C(=O)Nc2cccc3ccccc23)c1	?	?	16%	-4%	.	2.5µM*
N/C(=N\OC(=O)CCCc1ccccc1)c1cccnc1	-2%	17µM*	4%	-1%	4%	-1%
Cc1ccc(C(=O)c2cn(Cc3cccc(Cl)c3)c3nc(C)ccc3c2=O)cc1	.	-6%	.	.	0%	.
CCn1c(=O)c2cc(C(=O)Nc3cc(C)c(Cl)cc3OC)sc2c2ccccc21	.	-1%	.	.	9%	.
COc1ccc(-n2c(C)cc(/C=C3\SC(=S)NC3=O)c2C)cc1	?	5.4µM*	4%	-2%	.	?
COc1cc(NC(=O)c2ccc(C)c(Cl)c2)ccc1NC(=O)c1cc2ccccc2o1	.	3%	.	.	7%	.
CCN(CC)S(=O)(=O)c1cccc(C(=O)Nc2ccc3c(c2)OCO3)c1	?	15µM*	6%	-5%	?	?
Cc1nc2cc(-c3cccc(F)c3)nn2c(C)c1CCC(=O)NC1CCCCC1	.	12µM*	.	.	-12%	.
COc1cc(Cl)c(C)cc1NC(=O)CC1Oc2ccccc2NC1=O (stereo not given)	.	-7%	.	.	-1%	.
O=c1c(-c2cc(F)cc(F)c2)nc2cncnc2n1Cc1ccc(F)cc1	.	.	.	-4%	-19%	.
Cc1[nH]n(C(N)=S)c(=O)c1N=Nc1ccc2ccccc2c1	3.2µM*	3µM*	18µM*	1%	22µM*	4µM*
COc1ccc(-c2csc(N(CCCN(C)C)C(=O)c3ccccc3F)n2)cc1	-2%	1%	0%	.	.	-2%
Cc1ccc2nc(NC(=S)NC(=O)c3ccc(OC(C)C)cc3)sc2c1	-18%	?	-1%	3%	-2%	0%
O=C(c1nc2ccccc2s1)N1CCSCC1	23%	?	18µM*	0%	10%	?
Cc1cc(C(=O)COC(=O)C2CCN(C(=O)c3ccc(Cl)cc3)CC2)c(C)n1CC1CCCO1 (stereo not given)	-4%	15µM*	10%	1%	3%	8%
COc1ccc(NC(=O)Nc2ccccc2SC)cc1	?	11µM*	?	10µM*	13µM*	?
COc1ccc(-n2cc(C(=O)NCCc3ccc(C)cc3)c3ccccc3c2=O)cc1	.	-11%	.	.	.	.
Cc1ccc2c(CN3CCC(C)CC3)cc(=O)oc2c1C	?	17µM*	?	.	.	?
CCC(C)NC(=O)c1ccccc1NC(=O)C1CCN(S(=O)(=O)Cc2ccccc2)CC1 (stereo not given)	.	-8%	.	.	.	.
CCc1ccc(-c2cn3nc(CC)sc3n2)cc1	.	0.6µM*	.	.	27%	.
Fc1ccc(-c2nc(Nc3cccc(C(F)(F)F)c3)nc3c2COc2ccccc2-3)cc1	.	-15%	.	.	.	.
Cc1c(-c2nnc(SCC(=O)Nc3ccc(Cl)cc3)o2)nnn1-c1ccc(F)cc1	.	-3%	.	.	.	.

Compound activity (PubChem BioAssay)
